From PubChem BioAssay
Most compounds without a hit are left out; they make up all but 19% or so of the library.
ASM inhibitor: human S-ASM enzyme inhibition | P17405 | placental ASM, HMU-PC fluorogenic substrate, 60 min | Potency, µM (titrated, usually from 57.5 µM), without a hit: at the highest dose activity change, negative = inhibition, actives largely listed as inhibitors | 0.006% of 340,000 active | AID 504937; further: potency means the concentration at half of the fitted maximal effect
Target sequence (P17405 47-631 limits assumed): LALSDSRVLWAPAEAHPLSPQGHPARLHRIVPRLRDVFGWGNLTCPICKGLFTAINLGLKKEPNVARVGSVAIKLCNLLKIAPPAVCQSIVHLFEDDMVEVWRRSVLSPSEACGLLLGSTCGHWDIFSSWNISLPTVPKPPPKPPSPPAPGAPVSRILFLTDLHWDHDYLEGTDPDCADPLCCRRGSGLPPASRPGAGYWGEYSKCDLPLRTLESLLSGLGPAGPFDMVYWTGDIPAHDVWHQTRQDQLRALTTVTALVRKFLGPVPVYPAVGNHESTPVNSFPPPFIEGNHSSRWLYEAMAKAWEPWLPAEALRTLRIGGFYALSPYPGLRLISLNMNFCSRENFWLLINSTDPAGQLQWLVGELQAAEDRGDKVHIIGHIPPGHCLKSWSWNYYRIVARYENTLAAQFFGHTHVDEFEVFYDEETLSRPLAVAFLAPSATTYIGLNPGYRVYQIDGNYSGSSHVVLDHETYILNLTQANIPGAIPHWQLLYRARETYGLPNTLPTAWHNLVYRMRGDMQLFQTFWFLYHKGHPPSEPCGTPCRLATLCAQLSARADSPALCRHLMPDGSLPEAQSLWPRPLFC
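HMU-PC0 cleavage (9 uM final) by human placental ASM, 60 min at 37 °C following 10 min compound exposure at RT; stopped at pH 10, fluorescence Ex 386/Em 447 nm.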
IL1B secr inh: blocks inflammasome-driven IL-1 beta release. activity change, % at 57.5 µM. THP-1 LPS/ATP IL-1B secretion, AlphaLISA, 16 h; stronger effect = lower value. 4.7% of 360,000 active. AID 743279; in the data active means activity change below about -50%; inconclusive means mostly about -30% to -49%; further: on the % scale 0 is the no-effect control and ±100 the full control effect
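Secreted IL-1B measured by AlphaLISA bead assay after 16 h compound exposure of THP-1 cells; compounds (final up to 57.5 uM) added 1 h before LPS (250 ng/mL) and ATP (1.25 mM) stimulation; lower signal means less secretion.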
HepG2 viability: counter-screen for TGF-b inhibitors: cytotoxicity in HepG2 cells; HepG2 CAGA-GFP viability, ATP luminescence, 18 h; Potency, µM (highest dose often 46.1 µM), for inactives: top-dose activity change, negative = cytotoxicity, usual class: cytotoxic; 0.76% of 410,000 active; AID 588856; further: potency means the concentration at half of the fitted maximal effect
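CellTiter-Glo luminescence gave cytotoxicity after 18 hours at 37 degrees C. The cells were HepG2 CAGA-GFP in 1% FBS DMEM, stimulated with 500 pg/mL TGF-beta after compound addition. %Activity was normalised to no-cell wells (complete cell-killing) and DMSO (no toxicity), and curves were fitted and classified.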
DT40 TDP1 no CPT: qHTS for Inhibitors of human tyrosyl-DNA phosphodiesterase 1 (TDP1): qHTS in cells in absence of CPT; DT40 Tdp1-/- hTDP1 cells, no CPT, ATP luminescence, 48 h; 15% of 420,000 active; Potency, µM (highest dose often 46.2 µM), inactives show at the top dose activity change, negative = growth inhibition, usual class: inhibitors; further: potency means the concentration at half of the fitted maximal effect; on the % scale 0 is the no-effect control and ±100 the full control effect; nearly all actives have a fitted effect of over 55% in size
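Growth of hTDP1-complemented DT40 Tdp1-knockout cells is measured by ATP luminescence after at least 48 hr compound exposure at 37 °C, with DMSO substituting for the 20 nM CPT used in the parallel screen.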
TDP1 cell CPT: growth inhibition of DT40 Tdp1-/-;hTDP1 cells with camptothecin (screen for TDP1 inhibitors); chicken DT40 Tdp1-/-;hTDP1 cells + 20 nM CPT, ATP luminescence, 48 h; Potency, µM (top dose mostly 46.2 µM), for inactives: top-dose activity change, negative = growth inhibition, usual class: inhibitors; 12% of 420,000 active; further: potency means the concentration at half of the fitted maximal effect; on the % scale 0 is the no-effect control and ±100 the full control effect; nearly all actives have a fitted effect of over 55% in size
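Chicken DT40 Tdp1-/- cells stably complemented with human TDP1 were seeded at 400 cells/well in medium containing 20 nM camptothecin, exposed to pin-transferred compounds, and grown at 37 °C for at least 48 hr. Viability was read as ATP luminescence.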
TGFb SMAD3 inh: blocks TGF-b signaling. 1.2% of 410,000 active. Potency, µM (series often up to 46.1 µM), inactives show at the top dose activity, negative = inhibition, actives largely listed as inhibitors. AID 588855. HepG2 CAGA-GFP TGF-b/SMAD3 reporter, GFP fluorescence, 18 h; TGF-beta stimulated, 500 pg/mL final; further: potency means the concentration at half of the fitted maximal effect; on the % scale 0 is the no-effect control and ±100 the full control effect; nearly all actives have a fitted effect of over 65% in size
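Read-out: total well GFP (ex488/em500-530) summed from mean per-cell fluorescence. Cells: HEPG2 CAGA-GFP, 1% FBS DMEM, 18 h at 37 degrees C with 500 pg/mL final TGF-beta. Unstimulated wells served as the full-inhibition control; stimulated DMSO wells = 0%.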
* marks the source's active call; other numbers are inactive results; ? = inconclusive; · = no result given. Unless noted, the call rests on the fitted dose curve; in most records, active means well fitted curve in the direction sought with a large enough effect; inconclusive means small, poorly fitted or top-dose-only effect, or another doubt; inactive means no such curve, though single readings can be large; an effect the other way counts as inactive or inconclusive.

SMILES	ASM inhibitor	IL1B secr inh	HepG2 viability	DT40 TDP1 no CPT	TDP1 cell CPT	TGFb SMAD3 inh
Cc1ccc(C)c(NC(=O)CN(C)C(=O)c2cc3c(s2)CCCCC3)c1	-1%	13	9%	?	?	7%
Cc1onc(-c2ccccc2)c1C(=O)N1CCN(c2ccccc2)CC1	·	19	-15%	?	?	0%
Clc1ccc(OCc2nc(-c3ccccn3)n[nH]2)cc1	3%	58	-11%	?	?	-23%
CC(=O)c1cccc(N(CC(=O)NC2CCCCC2)C(=O)CNC(=O)c2cccs2)c1	-1%	5	-5%	-2%	-11%	-10%
Cc1ccccc1-n1nnnc1SCC(=O)NCC1CCCO1 (centres undefined)	8%	2	-2%	-7%	-1%	-9%
Cc1ccc(S(=O)(=O)N(CC(O)Cn2c3ccccc3c3ccccc32)c2cccc(C(=O)NCCO)c2)cc1 (centres undefined)	·	·	16µM*	·	·	13µM*
CC(C)NC(=O)C1(C)Cc2c(-c3cccc(C(F)(F)F)c3)ccnc2O1 (centres undefined)	·	27	-43%	12µM*	18µM*	-28%
COc1ccc(Cl)c(N2CCN(CCCNC(=O)Nc3ccc(C)cc3)CC2)c1	2%	-56*	-50%	?	?	?
O=C(c1ccccc1)N1CCN2C(=O)c3ccccc3C12c1ccc(Cl)cc1 (centres undefined)	-8%	?	-7%	18µM*	21µM*	40%
O=C(c1cccc(S(=O)(=O)N2CCc3ccccc3C2)c1)N1CCN(c2ccc(O)cc2)CC1	-6%	-11	-33%	12µM*	15µM*	-24%
Cc1ccc(NC(=O)C2(C)CCN2C(=O)Cc2ccc(C(C)C)cc2)cc1 (centres undefined)	·	32	2%	23µM*	?	-21%
Cc1ccccc1CC(=O)Nc1ccc2c(c1)c(=O)n(C)n2-c1ccccc1F	·	-13	-2%	-23%	?	0%
COC(=O)c1ccc(N/C=C/C(=O)c2ccccc2)cc1	130%	25	-1%	-23%	-8%	0%
O=C(NCc1ccncc1)[C@@H]1CCCN1C(=O)[C@H]1CCCN1C(=O)c1cccs1	·	17	·	-29%	?	·
COC(=O)c1ccccc1NC(=O)c1cc(=O)c2ccc(C)c(C)c2o1	·	·	10%	-8%	-15%	0%
COCCCN1C(=O)c2[nH]nc(-c3ccccc3O)c2C1c1ccc(Cl)cc1 (centres undefined)	-22%	-7	-36%	?	23µM*	0%
O=C(Nc1ccc(Oc2cccnc2)nc1)c1ccc(C(F)(F)F)cc1	-3%	?	-42%	15µM*	?	0%
COc1ccc(N2CCN(C(=O)CCS(=O)(=O)c3ccc4c(c3)CCN4C(=O)C3CC3)CC2)cc1	0%	-6	-3%	?	?	-10%
Cc1ccccc1Cn1c(=O)n(Cc2ccc(Cl)cc2)c(=O)c2cccnc21	·	·	4%	16µM*	15µM*	-1%
COc1ccccc1C(=O)N/N=C/c1ccc2c(c1)OCO2	3%	-1	-12%	-15%	-2%	-3%
CC1CCCCC12NC(=O)N(CC(=O)Nc1ccccc1N1CCOCC1)C2=O (centres undefined)	5%	12	-5%	-10%	3%	3%
O=C1CC(NS(=O)(=O)c2ccc([N+](=O)[O-])cc2)CN1c1ccc(Cl)cc1 (centres undefined)	-4%	-6	-1%	16µM*	?	-17%
C=C(C)Cn1c(=O)c2c(nc3n2CCN3c2ccc(F)cc2)n(C)c1=O	·	·	-5%	?	?	0%
COc1ccc(OC)c(NC(=O)CCn2cccn2)c1	·	·	0%	-18%	0%	21%
COc1ccc(CN2CCN(c3ncnc4sc5c(c34)CC(C)CC5)CC2)cc1F (centres undefined)	·	·	-38%	6.5µM*	15µM*	-15%
SMILES	ASM inhibitor	IL1B secr inh	HepG2 viability	DT40 TDP1 no CPT	TDP1 cell CPT	TGFb SMAD3 inh
Cn1nc(-c2ccccc2F)c2cc(C(=O)NCc3ccc(Cl)cc3)sc21	·	·	-16%	16µM*	?	?
COc1ccc(Cc2noc(CN3CCCN(Cc4ccc(F)cc4)CC3)n2)cc1OC	2%	-14	-22%	?	0%	-18%
Cc1nn(-c2ccccc2)c(C)c1NC(=O)COc1ccc([N+](=O)[O-])cc1	-1%	-17	2%	15µM*	?	9%
CC(C)=CCOc1ccc2c(C)c(CC(=O)N3C[C@H]4C[C@@H](C3)c3cccc(=O)n3C4)c(=O)oc2c1C	454%	2	-16%	?	?	0%
CC(=O)c1ccc(NC(=O)Nc2ccc(Br)cc2C)cc1	-7%	-19	2%	1%	4%	-5%
Cc1ccccc1-c1nc(CN2CCC(C(=O)NCc3ccc(F)cc3)CC2)c(C)o1	·	·	-32%	21µM*	16µM*	-27%
Cc1ccc(CN(C)C(=O)COC(=O)CSc2ccc(C(N)=O)cc2[N+](=O)[O-])cc1	-4%	73	-28%	-20%	-4%	13%
CC1CCCN(C(=O)CN(c2ccccc2)S(=O)(=O)c2ccc(F)cc2)C1 (centres undefined)	3%	-3	-12%	-21%	6%	-17%
Cc1ccc(-n2ncc3c(NC4CCCCC4)ncnc32)cc1C	·	·	-1%	?	?	8%
CCOC(=O)c1c(-c2ccc3ccccc3c2)csc1NC(=O)CCCC(=O)O	-20%	16	-12%	?	-17%	?
CN(c1ccccc1)S(=O)(=O)c1ccc(NC(=O)c2ccccc2)cc1	-7%	?	21%	?	-22%	?
COc1ccc(NC(=O)c2cn(-c3ccccc3)nc2-c2cc3ccccc3o2)cc1	-9%	-2	1%	21µM*	16µM*	-26%
COCCNC(=O)c1ccc2c(c1)NC(=O)CS2	2%	31	-4%	-19%	0%	-12%
CCOC(=O)c1ccccc1NC(=O)COC(=O)C(CC)Oc1ccccc1 (centres undefined)	·	3	-1%	?	-9%	5%
CCN1C(=O)C(CC(=O)Nc2ccc(OC)cc2)N(CCCN2CCN(c3ccc(OC)cc3)CC2)C1=S (centres undefined)	-3%	-30	-21%	16µM*	21µM*	-29%
Nc1ncnc2c1ccn2[C@H]1CN(Cc2ccc3c(c2)OCO3)C[C@@H](COC(=O)c2ccccc2)O1	·	40	-2%	?	?	12%
O=C(NN1CCOCC1)c1cc(-c2cccs2)nc2ccccc12	106%	-5	-13%	?	-17%	-5%
